Bioassay records (PubChem)
TDP1 cell noCPT = qHTS for Inhibitors of human tyrosyl-DNA phosphodiesterase 1 (TDP1): qHTS in cells in absence of CPT | DT40 Tdp1-/- hTDP1 cells, no CPT, ATP luminescence, 48 h | Potency, µM (top dose mostly 46.2 µM), inactives show at the top dose activity change, negative = growth inhibition, actives largely listed as inhibitors | actives 15% (n = 420,000) | AID 686978, 2013; also: potency is read from the fitted curve at half-maximal effect; nearly all actives have a fitted effect of over 55% in size
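Compound effects on proliferation are scored in DT40 Tdp1-/-;hTDP1 cells in the absence of CPT. ATP levels (CellTiter-Glo luminescence) are recorded after a ≥48 hr, 37 °C incubation.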
TDP1 inh = qHTS Assay for Inhibitors of Tyrosyl-DNA Phosphodiesterase (TDP1) | Tyrosyl-DNA phosphodiesterase 1 (Homo sapiens), Q9NUW8 | recombinant TDP1, AlphaScreen DNA substrate cleavage | Potency, µM (top dose mostly 130 µM), for inactives: at the highest dose activity change, negative = inhibition, actives largely listed as inhibitors | actives 0.28% (n = 350,000) | AID 485290, 2010; also: potency is read from the fitted curve at half-maximal effect; nearly all actives have a fitted effect of over 40% in size
Target sequence (Q9NUW8 whole entry, looked up): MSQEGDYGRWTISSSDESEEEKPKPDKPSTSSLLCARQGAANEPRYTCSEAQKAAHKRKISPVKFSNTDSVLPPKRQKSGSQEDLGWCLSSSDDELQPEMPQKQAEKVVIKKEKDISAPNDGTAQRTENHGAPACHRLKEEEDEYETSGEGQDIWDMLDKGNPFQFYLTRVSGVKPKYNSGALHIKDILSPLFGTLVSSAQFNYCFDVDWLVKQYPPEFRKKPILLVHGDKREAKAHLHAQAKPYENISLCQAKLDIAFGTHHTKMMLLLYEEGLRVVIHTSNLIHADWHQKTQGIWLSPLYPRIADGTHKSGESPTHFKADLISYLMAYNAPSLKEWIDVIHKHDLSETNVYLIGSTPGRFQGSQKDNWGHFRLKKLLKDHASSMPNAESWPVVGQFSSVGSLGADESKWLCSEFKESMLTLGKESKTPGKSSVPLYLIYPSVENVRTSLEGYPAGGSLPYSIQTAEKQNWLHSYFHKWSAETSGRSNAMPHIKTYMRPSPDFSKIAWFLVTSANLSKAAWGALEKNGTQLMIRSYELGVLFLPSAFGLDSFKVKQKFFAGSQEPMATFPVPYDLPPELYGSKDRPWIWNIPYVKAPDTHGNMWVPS
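Enzyme-compound mixtures sat 15 min at room temperature, followed by a 5 min reaction with 15 nM final substrate and 10 min with AlphaScreen beads. Recombinant human Tdp1 was used at 1 nM final.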
ELG1 repair inh = qHTS screen for small molecules that inhibit ELG1-dependent DNA repair in human embryonic kidney (HEK293T) cells expressing luciferase-tagged ELG1; HEK293T ELG1-luciferase reporter, luminescence, 16 h; DNA damage induced by 5-fluorouridine; Potency, µM (doses to about 46.1 µM), for the others: top-dose activity change, negative = inhibition, usual class: inhibitors; actives 2.3% (n = 330,000); AID 504467, 2011; also: potency is read from the fitted curve at half-maximal effect; nearly all actives have a fitted effect of over 55% in size
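In this reporter screen, reduction of luminescence relative to DMSO vehicle indicated activity. Compounds and 5-fluorouridine were added together to 2,000 cells per well, incubated for 16 hr at 37 °C, then developed with ONE-Glo.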
DT40 TDP1 CPT = qHTS for Inhibitors of human tyrosyl-DNA phosphodiesterase 1 (TDP1): qHTS in cells in presence of CPT | chicken DT40 Tdp1-/-;hTDP1 cells + 20 nM CPT, ATP luminescence, 48 h | Potency, µM (doses to about 46.2 µM), without a hit: at the top dose activity change, negative = growth inhibition, most hits filed as inhibitors | actives 12% (n = 420,000) | AID 686979, 2013; also: potency is read from the fitted curve at half-maximal effect; nearly all actives have a fitted effect of over 55% in size
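Cell growth measured by CellTiter-Glo luminescence after a minimum 48 h, 37 C compound exposure with 20 nM CPT in Tdp1-knockout DT40 cells stably expressing hTDP1, seeded 400/well; qHTS titration format.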
IL1B secr inh = qHTS for Inhibitors of Inflammasome Signaling: IL-1-beta AlphaLISA Primary Screen; THP-1 LPS/ATP IL-1B secretion, AlphaLISA, 16 h; hits give low values; activity change, % at 57.5 µM; actives 4.7% (n = 360,000); AID 743279, 2014; in the data active = activity change below about -50%; inconclusive = mostly about -30% to -49%
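THP-1 cells pretreated 1 hr with compounds (up to 57.5 uM final), then stimulated with LPS (250 ng/mL final) plus ATP (1.25 mM final); secreted IL-1B measured by AlphaLISA after 16 hr, decreased signal indicating inhibition.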
Giardia kill = Small Molecules that selectively kill Giardia lamblia: qHTS | Giardia lamblia trophozoite viability | activity change, % at 7.66 µM, hits read low | actives 0.15% (n = 340,000) | AID 540267, 2011; in the data active = activity change below about -80%; inconclusive = between about -30% and that limit;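 also: parasites exposed to compound for two days anaerobically before the ATP read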
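Anaerobic 48 hrs incubation at 37 deg C of 100 trophozoites/well with test compounds; ATPLite 1-Step luminescence, 15-30 min RT, reports cellular ATP as viability.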
* = called active by the depositor; [ ] = another dose, or the depositor's remark. An excerpt weighted towards active compounds, which were near 19% of everything screened. Unless noted, calls follow the shape of the dose curve; as a rule, active = well fitted curve in the direction sought with a large enough effect; inconclusive = small, poorly fitted or top-dose-only effect, or another doubt; inactive = no such curve, though single readings can be large; an effect the other way counts as inactive or inconclusive. % is scaled to controls: 0 for no effect and ±100 for the full control effect.

Results for CC(C)(C)OC(=O)C[C@@H]1C/C=C\C[C@H](CC(=O)N(CCO)Cc2ccccc2)C(=O)N2CCC[C@H]2COC1=O ?
TDP1 cell noCPT: inconclusive; TDP1 inh: 0%; ELG1 repair inh: inconclusive; DT40 TDP1 CPT: inconclusive; IL1B secr inh: -2; Giardia kill: 4

Results for Cc1c(C(=O)NCc2ccccc2Cl)oc2c1C(=O)CCC2 ?
TDP1 inh: 2%; ELG1 repair inh: 13%

What do the screens show for `Cn1c(=O)c2c(ncn2Cc2cccc(Cl)c2)n(C)c1=O`?
TDP1 cell noCPT: inconclusive; TDP1 inh: 8%; ELG1 repair inh: -23%; DT40 TDP1 CPT: inconclusive; IL1B secr inh: -30; Giardia kill: 0

Results for O=C(NC(=S)Nc1ccc(NC(=O)c2cccs2)cc1)c1cc2ccccc2o1 ?
TDP1 cell noCPT: inconclusive; TDP1 inh: -4%; ELG1 repair inh: 3%; DT40 TDP1 CPT: 13µM*; IL1B secr inh: 8; Giardia kill: 1

Results for Cc1ccc(N2CCN(S(=O)(=O)c3nnc(NC(=O)c4cccc(F)c4)s3)CC2)cc1 ?
TDP1 cell noCPT: 15µM*; TDP1 inh: -1%; DT40 TDP1 CPT: 18µM*

How did CCC(=O)NC(=S)Nc1ccc(N2CCN(C(=O)c3ccc(Cl)cc3)CC2)cc1 do in these assays?
TDP1 cell noCPT: inconclusive; TDP1 inh: 6%; ELG1 repair inh: inconclusive; DT40 TDP1 CPT: 21µM*; IL1B secr inh: -9; Giardia kill: -2

Results for O=C1CN(C(=O)c2ccc(S(=O)(=O)N3CCCC3)cc2)C(c2ccccc2)c2cc(Cl)ccc2N1 (stereo not given) ?
TDP1 cell noCPT: 21µM*; TDP1 inh: 0%; DT40 TDP1 CPT: inconclusive

How did O=C(NCc1ccccc1)c1onc(CSc2ccc(Cl)cc2)c1C(=O)NCc1ccccc1 do in these assays?
TDP1 cell noCPT: inconclusive; TDP1 inh: 1%; ELG1 repair inh: -5%; DT40 TDP1 CPT: inconclusive; IL1B secr inh: -27; Giardia kill: 4

Results for CC1(C)c2ccccc2N2CCC(=O)NC21/C=C/c1ccco1 (stereo not given) ?
TDP1 cell noCPT: inconclusive; TDP1 inh: 0%; ELG1 repair inh: -6%; DT40 TDP1 CPT: -4%; IL1B secr inh: 2; Giardia kill: -15

Results for O=C(OCC(=O)N1CCc2ccccc2C1)c1ccc(F)cc1Cl ?
TDP1 cell noCPT: -15%; TDP1 inh: 1%; ELG1 repair inh: inconclusive; DT40 TDP1 CPT: 4%; IL1B secr inh: -7; Giardia kill: 4

What do the screens show for `CC[C@@H](C)[C@@H]1CN([C@@H](CN2CCC[C@H]2CN2C(N)=NC[C@@H]2Cc2ccccc2)C(C)C)C(=N)N1CCCC1CCCC1`?
TDP1 cell noCPT: inconclusive; TDP1 inh: 1%; ELG1 repair inh: 15%; DT40 TDP1 CPT: inconclusive; IL1B secr inh: inconclusive; Giardia kill: -6

How did Cc1cccc(N2C(=O)CSC23C(=O)N(Cc2cccc(F)c2)c2ccccc23)c1 (stereo not given) do in these assays?
TDP1 inh: -6%

What do the screens show for `Cc1ccc(CN2C(=O)N/C(=C\c3cccn3-c3cccc(C(=O)O)c3)C2=O)cc1`?
TDP1 cell noCPT: 7.3µM*; TDP1 inh: 0%; ELG1 repair inh: -5%; DT40 TDP1 CPT: 8.2µM*; IL1B secr inh: 38; Giardia kill: -10

How did Cc1ccc(NC(=O)CN2C(=O)c3ccccc3C2=O)c(C)c1 do in these assays?
TDP1 cell noCPT: 6%; ELG1 repair inh: -8%; DT40 TDP1 CPT: 12%; IL1B secr inh: -8; Giardia kill: -20

What do the screens show for `CCOC(=O)N(C)c1c(CC)nc2c(OCc3ccc(F)c(F)c3)cccn12`?
TDP1 cell noCPT: 21µM*; DT40 TDP1 CPT: inconclusive; IL1B secr inh: -7

How did Cc1cccc(Cn2nnc3c(=O)[nH]c(C4CCN(C(=O)c5ccc(F)cc5)CC4)nc32)c1 do in these assays?
TDP1 cell noCPT: -7%; TDP1 inh: 5%; DT40 TDP1 CPT: -2%

How did COc1ccc(C(=O)N2CCN(c3ccc([N+](=O)[O-])c(NCCc4ccc(OC)c(OC)c4)c3)CC2)cc1 do in these assays?
TDP1 cell noCPT: 2.6µM*; TDP1 inh: 5%; ELG1 repair inh: inconclusive; DT40 TDP1 CPT: 4.1µM*; IL1B secr inh: inconclusive; Giardia kill: 28

Results for COc1cc(/C=C/C(=O)OC(C)C(=O)Nc2ccc(Cl)cn2)ccc1OC(F)F (stereo not given) ?
TDP1 cell noCPT: 0%; TDP1 inh: 1%; ELG1 repair inh: inconclusive; DT40 TDP1 CPT: 7%; IL1B secr inh: -52*; Giardia kill: -5

How did O=C(Oc1c(Cl)cc(Cl)c2cccnc12)N1CCCCC1 do in these assays?
TDP1 cell noCPT: -29%; TDP1 inh: 0%; ELG1 repair inh: inconclusive; DT40 TDP1 CPT: -30%; IL1B secr inh: 5; Giardia kill: -5

Results for CCOC(=O)C(=CNc1cc(C)nn1-c1ccc(C)cc1)C(=O)OCC ?
TDP1 cell noCPT: 9.2µM*; TDP1 inh: 0%; ELG1 repair inh: 13µM*; DT40 TDP1 CPT: 23µM*; IL1B secr inh: -9; Giardia kill: 19

How did CC1CCN(c2nnc(-c3cccs3)c3ccccc23)CC1 do in these assays?
TDP1 cell noCPT: inconclusive; TDP1 inh: 4%; ELG1 repair inh: 9%; DT40 TDP1 CPT: 26µM*; IL1B secr inh: inconclusive; Giardia kill: -5

What do the screens show for `COc1ccc(-c2csc(N(CCCN3CCOCC3)C(=O)c3ccco3)n2)cc1`?
TDP1 cell noCPT: 16µM*; TDP1 inh: 6%; ELG1 repair inh: 16µM*; DT40 TDP1 CPT: 18µM*; IL1B secr inh: inconclusive; Giardia kill: -17

Results for Cc1ncc(CO)c(/C=N/NC(=O)c2ccc(Br)cc2)c1O ?
TDP1 inh: 5%; ELG1 repair inh: inconclusive

How did CCn1c(SCC(=O)N2c3ccccc3Sc3ccccc32)nc2c1c(=O)n(C)c(=O)n2C do in these assays?
TDP1 cell noCPT: inconclusive; TDP1 inh: 1%; ELG1 repair inh: 15%; DT40 TDP1 CPT: inconclusive; IL1B secr inh: 19; Giardia kill: 1
